# Values joined by “and” are separate entries in the source; they are usually repeats but may differ in a detail not shown here. Identical values can stand only once. Records with an inconclusive call do not appear. Active and inactive are the calls of the source. Unless noted, calls come from the whole dose curve; as a rule, active = well fitted curve in the direction sought with a large enough effect in the repeat runs; inconclusive = weak or mixed curves; inactive = no such curve, though single readings can be large; an effect the other way counts as inactive or inconclusive.
# Columns and labels:
# [1] = molecular target: Aryl hydrocarbon receptor (Homo sapiens) (UniProt P35869); test: qHTS assay to identify small molecule that activate the aryl hydrocarbon receptor (AhR) signaling pathway (AID 743085);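 note: HG2L7.5c1 human HepG2 liver cells with stably integrated DRE-driven firefly reporter; series mostly up to about 70 µM; nearly all actives have a fitted effect of over 15% in size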
# Sequence of Aryl hydrocarbon receptor (Homo sapiens) (P35869 whole entry, looked up): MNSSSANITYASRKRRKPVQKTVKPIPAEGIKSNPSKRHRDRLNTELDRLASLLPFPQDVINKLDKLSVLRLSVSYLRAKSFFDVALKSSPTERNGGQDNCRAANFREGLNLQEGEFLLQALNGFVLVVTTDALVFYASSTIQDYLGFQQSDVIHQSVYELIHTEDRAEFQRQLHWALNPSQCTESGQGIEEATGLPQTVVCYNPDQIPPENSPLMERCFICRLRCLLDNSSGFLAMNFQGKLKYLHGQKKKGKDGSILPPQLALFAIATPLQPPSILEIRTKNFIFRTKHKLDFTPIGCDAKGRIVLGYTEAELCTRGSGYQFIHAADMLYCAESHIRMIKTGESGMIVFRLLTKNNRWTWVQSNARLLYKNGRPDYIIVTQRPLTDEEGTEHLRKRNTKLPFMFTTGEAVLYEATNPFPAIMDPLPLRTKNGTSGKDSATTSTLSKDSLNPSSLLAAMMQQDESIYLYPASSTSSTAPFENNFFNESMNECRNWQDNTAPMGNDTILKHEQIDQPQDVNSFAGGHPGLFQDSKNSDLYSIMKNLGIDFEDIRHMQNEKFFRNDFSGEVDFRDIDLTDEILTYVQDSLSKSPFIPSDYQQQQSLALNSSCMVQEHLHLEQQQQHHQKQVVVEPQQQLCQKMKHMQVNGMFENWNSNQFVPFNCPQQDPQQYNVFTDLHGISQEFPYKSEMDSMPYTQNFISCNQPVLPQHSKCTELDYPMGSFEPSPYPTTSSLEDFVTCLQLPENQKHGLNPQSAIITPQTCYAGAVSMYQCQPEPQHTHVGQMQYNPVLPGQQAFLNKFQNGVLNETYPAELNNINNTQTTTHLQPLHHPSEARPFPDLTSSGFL
# How it was run: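 Steps: seed HepG2-AhR-luc cells; allow 5 h at 37C; pin-transfer test compound or vehicle; incubate 24 h at 37C; add viability dye (30 min, 37C) and read fluorescence; add luciferase substrate (30 min, RT) and read luminescence.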
# [2] = qHTS assay for small molecule agonists of the antioxidant response element (ARE) signaling pathway - cell viability counter screen (AID 743203; calls by dose curve; note: potency is the fitted concentration of half-maximal effect; nearly all actives have a fitted effect of over 55% in size)
# How it was run: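 Compounds in DMSO were pinned onto ARE-bla HepG2 cells plated 5 hrs earlier at 2,000 cells/well. Sixteen hours later at 37C/5% CO2, CellTiter-Glo was added and luminescence measured after 30 min at room temperature.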
# [3] = qHTS assay to identify small molecule agonists of the peroxisome proliferator-activated receptor delta (PPARd) signaling pathway - cell viability counter screen (AID 743211); note: potency is the fitted concentration of half-maximal effect; nearly all actives have a fitted effect of over 55% in size
# How it was run: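 Viability of GeneBLAzer PPARd UAS-bla HEK293H cells was assessed after 17 h compound incubation at 37C, using CellTiter-Glo reagent added after the reporter read and luminescence recorded 30 min later.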
# [4] = qHTS assay to identify small molecule that activate the aryl hydrocarbon receptor (AhR) signaling pathway - cell viability counter screen (AID 743086); note: nearly all actives have a fitted effect of over 45% in size; note: potency is the fitted concentration of half-maximal effect
# How it was run: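 HepG2-AhR-luc (HG2L7.5c1) cells, 4000/well, treated 24 h at 37 C with compound; viability measured as CellTiter-Fluor fluorescence after 30 min in the same wells as the luciferase read.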
# [5] = qHTS assay to identify small molecule antagonists of the peroxisome proliferator-activated receptor gamma (PPARg) signaling pathway - cell viability counter screen (AID 743194); conditions: Potency: co-treated with 50 nM rosiglitazone unless noted; note: potency is the fitted concentration of half-maximal effect; nearly all actives have a fitted effect of over 55% in size
# How it was run: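 Cytotoxicity counter screen in PPARg-bla HEK293H cells, same wells as reporter assay. Compounds plus 50 nM rosiglitazone (final) for 17 h at 37 C, then viability read by CellTiter-Glo luminescence.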
# [6] = qHTS assay for small molecule agonists of the antioxidant response element (ARE) signaling pathway (AID 743202; active = well fitted activation curve with a large enough effect in the signal ratio in the repeat runs, not every such curve was filed as active; the % refers to the signal ratio; note: potency is the fitted concentration of half-maximal effect)
# How it was run: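 ARE-bla HepG2 cells (beta-lactamase reporter under the antioxidant response element), plated 5 hours, then exposed to compounds 16 hours at 37 C. LiveBLAzer B/G FRET substrate added for 2 hours at room temperature; fluorescence intensity read.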
# [7] = qHTS assay for small molecule activators of the heat shock response signaling pathway - cell viability counter screen (AID 743209); note: potency is the fitted concentration of half-maximal effect; nearly all actives have a fitted effect of over 50% in size
# How it was run: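 Counter screen for cytotoxicity in HeLa HSE-bla reporter cells. Treatment was 5 h at 37 C; viability was detected by luminescent ATP assay (CellTiter-Glo) in the same wells as the beta-lactamase read.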
smiles,measurement,setting,value
O=C(CCl)C(Cl)Cl,Potency,[1],inactive
same,Potency,[2],61.7 µM (active)
same,Potency,[3],17.5 µM (active)
C[C@H]1O[C@@H](O[C@H]2[C@@H](O)C[C@H](O[C@H]3[C@@H](O)C[C@H](O[C@H]4CC[C@@]5(C)[C@H](CC[C@@H]6[C@@H]5CC[C@]5(C)[C@@H](C7=CC(=O)OC7)CC[C@]65O)C4)O[C@@H]3C)O[C@@H]2C)C[C@H](O)[C@@H]1O,Potency,[4],inactive
same,Potency,[5],7.8 nM (active) and 33.5 nM (active)
same,Potency,[2],10.9 nM (active) and 6 nM (active)
Oc1ccc(C2(c3ccc(O)cc3)CCCCC2)cc1,Potency,[1],inactive
same,Potency,[3],41.3 µM (active)
O=CC(Br)(Br)Br,Potency,[4],48.4 µM (active)
same,Potency,[5],6.14 µM (active)
same,Potency,[6],1.72 µM (active)
same,Potency,[2],54.3 µM (active)
same,Potency,[7],6.14 µM (active)

# From PubChem BioAssay (Tox21)
